aDG glyco act = activators of alpha-DG glycosylation, primary screen, uHTS, Pro5-aDG cells, AlphaScreen; 0.22% of 360,000 active; activation, % at 10 µM; AID 624168, 2012; alpha-DG glycosylation AlphaScreen (IIH6); 0% Pro5, 100% B10-LARGE cell signal;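 active = activation of at least 8% versus controls, or a plate z-score of at least 8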;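 also: Pro5 are CHO cells carrying HIG-tagged alpha-DG that lacks glycosylation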
COUP-TFII inh = NR2F2 transcriptional activity inhibitors, primary screen, cell-based, luciferase reporter, HEK293T, luminescence; inhibition, % at 8.6 µM; 0.7% of 370,000 active; HEK293T NGFI-A luciferase reporter; COUP transcription factor 2 (Homo sapiens), P24468;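 active = inhibition above a per-plate cutoff, mean inhibition of test wells between control levels plus 3 SD, cut at about 38% in these data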;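 also: cells cotransfected with COUP-TFII expression vector driving the NGFI-A reporter; 0% = median of COUP-TF2 test wells and 100% = reporter-only cells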
Target sequence (P24468 whole entry, looked up): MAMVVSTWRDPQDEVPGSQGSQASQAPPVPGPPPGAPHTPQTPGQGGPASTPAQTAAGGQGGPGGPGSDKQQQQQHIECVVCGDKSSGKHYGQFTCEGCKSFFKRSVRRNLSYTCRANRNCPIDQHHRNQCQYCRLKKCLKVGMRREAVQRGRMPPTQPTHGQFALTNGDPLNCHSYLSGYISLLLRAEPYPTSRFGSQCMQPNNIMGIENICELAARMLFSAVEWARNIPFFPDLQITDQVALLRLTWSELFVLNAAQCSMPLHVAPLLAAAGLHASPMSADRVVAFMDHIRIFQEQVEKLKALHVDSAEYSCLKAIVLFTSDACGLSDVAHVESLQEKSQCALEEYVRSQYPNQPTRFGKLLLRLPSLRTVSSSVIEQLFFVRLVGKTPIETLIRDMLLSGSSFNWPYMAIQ
Env fusion inh = inhibitors of HIV-1 Env-driven cell-cell fusion, primary screen, HeLa-JRFL effector, CEM21 target cells, luciferase. inhibition, % at 12.3 µM. 1.1% of 360,000 active;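 active = mean replicate inhibition score of at least 50 and every replicate individually at or above 50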;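 also: 0% = plate neutral controls and 100% = maraviroc near 300 nM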
Gli-Sufu antag = Gli-Sufu pathway antagonists, primary screen, luciferase luminescence, Sufu-KO-LIGHT cells, uHTS; Sufu-KO-LIGHT fibroblasts, Gli luciferase reporter luminescence; inhibition, % at 5 µM; 0.74% of 340,000 active; AID 588413, 2011;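 active = inhibition above about 55%, limit read from the data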;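 also: 0% = DMSO-treated cells and 100% = wells with medium but no cells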
GalR3 antag = GalR3 antagonists in HEK293 cells, primary screen, cell-based, fluorescence readout; inhibition, % at 3 µM; HEK293 GalR3-CNG cAMP membrane potential fluorescence; galR3 body fused to GalR1 C-terminus; Galanin receptor type 3 (Homo sapiens), O60755; 0.44% of 360,000 active;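 active = inhibition above the screen-wide average plus 3 SD, cut at about 13% in these data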;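 also: forskolin and galanin both at EC90 stimulate the cells; cAMP rise reported by CNG channel membrane potential dye signal; 0% = forskolin plus galanin with DMSO and 100% = forskolin alone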
Target sequence (O60755 1-299 limits assumed): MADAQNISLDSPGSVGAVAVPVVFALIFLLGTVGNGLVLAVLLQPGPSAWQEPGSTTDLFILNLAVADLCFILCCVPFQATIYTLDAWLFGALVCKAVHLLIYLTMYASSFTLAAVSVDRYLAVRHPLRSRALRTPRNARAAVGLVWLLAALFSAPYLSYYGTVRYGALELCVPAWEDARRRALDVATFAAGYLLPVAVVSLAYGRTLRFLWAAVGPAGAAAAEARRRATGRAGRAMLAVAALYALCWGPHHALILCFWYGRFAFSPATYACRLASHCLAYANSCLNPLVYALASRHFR
Gli antag conf = Gli-SUFU pathway antagonists, confirmation, single concentration, luciferase luminescence, Sufu-KO-LIGHT cells. shares compounds with Gli-Sufu antag. Gli luciferase reporter. inhibition, % at 5 µM. 40% of 2,500 active. AID 602428, 2012;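 active = mean inhibition at 5 µM reaching about 45%, limit read from the data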;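 also: plate controls were DMSO-treated cells for no effect and wells lacking cells for full effect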
SufuKO cytotox = cytotoxicity in Sufu-KO-LIGHT cells, confirmation, cytotoxicity control for Gli-SUFU antagonist project, cell-based, ATP luminescence, single concentration; 32% of 2,500 active; AID 651994, 2013; shares compounds with Gli-Sufu antag; cytotoxicity, % at 5 µM;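 active = mean cytotoxicity at 5 µM above about 25%, limit read from the data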;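 also: cells exposed to compound overnight for roughly 16 to 18 hours; plate controls were DMSO wells with cells for no effect and medium without cells for full effect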
Wnt3a counter = Wnt3a reporter signal inhibition, confirmation, counter-screen for Gli-SUFU antagonist project, Wnt-LIGHT cells, luminescence, single concentration; shares compounds with Gli-Sufu antag; Wnt3a-driven luciferase reporter; inhibition, % at 6.25 µM; 20% of 2,500 active;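 active = mean inhibition above about 25%, limit read from the data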
The depositor's hits bear a star; u = inconclusive; x = not tested or not shown; [ ] = dose if it differs, or a comment. Shown are actives, neighbours in structure and some others; about 2.1% of the full set was active somewhere.

SMILES	aDG glyco act	COUP-TFII inh	Env fusion inh	Gli-Sufu antag	GalR3 antag	Gli antag conf	SufuKO cytotox	Wnt3a counter
O=C1c2ccccc2S(=O)(=O)c2cc(C(=O)N3CCN(c4ccc(Cl)cn4)CC3)ccc21	0	7	-11	-3	-3	x	x	x
CCn1c2c(c(=N)c3c1CCC3)CCCC2	0	15	4	4	-1	x	x	x
Cc1cccc[n+]1CC(=O)/C=C1\N(C)c2ccccc2C1(C)C	0	33	u	63*	-7	61*	24	31*
C[C@@H]1CN([C@@H](C)CO)C(=O)c2cc(NS(C)(=O)=O)ccc2O[C@@H](C)CCCCO[C@H]1CN(C)C(=O)c1ccccc1	x	x	23[16.7 µM]	x	x	x	x	x
CCCc1cc(=O)[nH]c(SCC(=O)c2c[nH]c3ccccc23)n1	0	-25	3	-4	-2	x	x	x
O=[N+]([O-])c1ccc(N2CCN(Cc3ccccc3)CC2)s1	0	8	-4	52	-8	24	6	-8
CCOc1ccc(NC(=O)Cn2cc(C(C)=O)c3ccccc32)cc1	0	4	-4	15	-9	x	x	x
COC(=O)c1ccc(Oc2cc(C)nc(-n3nc(C)cc3C)n2)cc1	0	-64	-37	52	-3	64*	60*	18
COc1ccc(C(CC(=O)O)NC(=O)COc2ccccc2)cc1 (stereo not given)	0	1	-31	53	-4	23	4	5
COc1ccc(S(=O)(=O)N(C)C[C@@H]2Oc3ccc(NC(=O)CCCCCC(=O)Nc4ccccc4N)cc3C(=O)N([C@H](C)CO)C[C@@H]2C)cc1	x	x	-6[16.7 µM]	x	x	x	x	x
N#Cc1cccnc1N1CCN(C(=O)c2ccc3c(c2)S(=O)(=O)c2ccccc2C3=O)CC1	0	6	-1	50	-1	26	2	-10
CCCCCCCNC(=O)CC(NS(=O)(=O)c1ccc(NC(C)=O)cc1)C(C)C (stereo not given)	0	1	21	-9	-10	x	x	x
COC(=O)C(=Cc1ccc(OCc2ccc([N+](=O)[O-])cc2)c(OC)c1)C(=O)OC	0	-17	x	-20	3	x	x	x
CCNC(=O)C[C@H]1CC[C@@H]2[C@H](COc3ccc(NC(=O)c4cccs4)cc3C(=O)N2C)O1	x	x	-19[16.7 µM]	x	x	x	x	x
C[C@@H]1CCCCO[C@@H](CN(C)S(=O)(=O)c2ccc(Cl)cc2)[C@H](C)CN([C@H](C)CO)C(=O)c2cc(NC(=O)NC3CCCCC3)ccc2O1	x	x	17[16.7 µM]	x	x	x	x	x
CC12CCC(=O)C=C1CCC1C2C(O)CC2(C)C(c3csc(N)n3)CCC12 (stereo not given)	2	29	-18	59*	-4	61*	18	32*
O=c1[nH]c(=O)n(-c2ccc(F)cc2)c2c1C(C(F)(F)F)(C(F)(F)F)N=C(c1ccc(F)cc1)N2	1	-4	x	75*	1	69*	10	77*
CS(=O)(=O)N(Cc1ccccc1)c1ccc(C(=O)Nc2cccnc2)cc1	0	6	-19	-5	0	x	x	x
Cc1ccc2nc(SCC(=O)NCc3ccccc3)nc(=O)n2c1	0	13	-82	97*	-2	21	33*	-17
CCNC(=O)C[C@H]1CC[C@H](NS(=O)(=O)c2ccc(F)cc2)[C@@H](CO)O1	x	x	-2[16.7 µM]	x	x	x	x	x
Cc1ccc(N2CC(c3nc4ccccc4[nH]3)CC2=O)c(C)c1 (stereo not given)	0	-17	6	50	x	4	-6	10
O=C(O)c1ccc(NC(=O)c2cccc(C(=O)Nc3ccc(C(=O)O)cc3)n2)cc1	0	14	-7	66*	-8	16	13	9
COC(=O)C[C@@H]1CC[C@@H]2[C@@H](COc3ccc(NC(=O)NCc4ccccc4)cc3C(=O)N2C)O1	x	x	-14[16.7 µM]	x	x	x	x	x
C=CCN=C(NC#N)SC	0	10	2	58*	-9	15	9	9
CCSc1nc(N)c(C#N)c(-c2ccco2)c1C#N	0	2	x	89*	-3	30	1	-4
SMILES	aDG glyco act	COUP-TFII inh	Env fusion inh	Gli-Sufu antag	GalR3 antag	Gli antag conf	SufuKO cytotox	Wnt3a counter
C=CCn1c(O)c(N=NC(=S)Nc2cccc(C)c2)c2ccccc21	2	-3	47	53	-5	57*	26*	-22
CCOC(=O)Cn1nc(C)c(NC(=O)COc2ccc([N+](=O)[O-])cc2)c1C	0	7	7	29	0	x	x	x
O=C(C[C@@H]1CC[C@H](NC(=O)Nc2ccc(F)cc2)[C@@H](CO)O1)NCc1ccccn1	x	x	-7[16.7 µM]	x	x	x	x	x
O=C(N[C@H]1C/C=C\C[C@@H](CC(=O)N(CCO)Cc2ccccc2)C(=O)N[C@H](Cc2c[nH]c3ccccc23)COC1=O)OCC1c2ccccc2-c2ccccc21	0	1	-51	53	-2	52*	7	-46
Cc1ccc(-n2c(SCC(=O)N3CC(=O)Nc4ccccc43)nc3ccccc3c2=O)cc1C	0	-2	19	6	-3	x	x	x
O=C(NCC(F)(F)F)[C@@H]1[C@@H](CO)[C@@H]2Cn3c(cccc3=O)[C@H]1N2CC1CCOCC1	x	x	-2[16.7 µM]	x	x	x	x	x
COc1ccc(C2=[N+](C)CCn3cccc32)c(OC)c1	0	12	-18	70*	-6	47*	21	13
CCOC(=O)Cc1csc(SCC(=O)c2c(N)n(CC(C)C)c(=O)n(C)c2=O)n1	3	35	44	-6	-4	x	x	x
Cc1ccccc1/C=C/c1cc[n+](C)cc1	0	-21	15	6	-3	x	x	x
C[C@@H]1CCCCO[C@H](CN(C)Cc2ccc3c(c2)OCO3)[C@H](C)CN([C@H](C)CO)C(=O)c2cc(NC(=O)c3ccncc3)ccc2O1	x	x	20[16.7 µM]	x	x	x	x	x
CCOc1ccc(-c2nc(CSCC(=O)NC3CC3)c(C)o2)cc1	0	x	x	90*	x	93*	13	-2
C[C@@H]1CN([C@@H](C)CO)C(=O)c2cc(C#CC3CCCCC3)cnc2O[C@H]1CN(C)C	x	x	29[16.7 µM]	x	x	x	x	x
Cc1ccc(N2C(=O)c3cccc4c(N5CCN(C)CC5)ccc(c34)C2=O)c2cccnc12	x	x	x	12	x	x	x	x
